About 300 (0.45%) of roughly 67,000 compounds showed an effect of 50% or more. For the sample, strong results were picked, then their nearest neighbours and some compounds at random.
These molecules were tested against Polyketide synthase Pks13 (Mycobacterium tuberculosis (strain ATCC 25618 / H37Rv)) (UniProt I6X8D2) (assay: Mycobacterium tuberculosis Polyketide synthase 13 Thioesterase (PKS13)). Details: 30 µM.
Type: functional
Parameters: scale not given: in the data most compounds retested in dose-response had high values

Polyketide synthase Pks13 (Mycobacterium tuberculosis (strain ATCC 25618 / H37Rv)), sequence (I6X8D2 whole entry): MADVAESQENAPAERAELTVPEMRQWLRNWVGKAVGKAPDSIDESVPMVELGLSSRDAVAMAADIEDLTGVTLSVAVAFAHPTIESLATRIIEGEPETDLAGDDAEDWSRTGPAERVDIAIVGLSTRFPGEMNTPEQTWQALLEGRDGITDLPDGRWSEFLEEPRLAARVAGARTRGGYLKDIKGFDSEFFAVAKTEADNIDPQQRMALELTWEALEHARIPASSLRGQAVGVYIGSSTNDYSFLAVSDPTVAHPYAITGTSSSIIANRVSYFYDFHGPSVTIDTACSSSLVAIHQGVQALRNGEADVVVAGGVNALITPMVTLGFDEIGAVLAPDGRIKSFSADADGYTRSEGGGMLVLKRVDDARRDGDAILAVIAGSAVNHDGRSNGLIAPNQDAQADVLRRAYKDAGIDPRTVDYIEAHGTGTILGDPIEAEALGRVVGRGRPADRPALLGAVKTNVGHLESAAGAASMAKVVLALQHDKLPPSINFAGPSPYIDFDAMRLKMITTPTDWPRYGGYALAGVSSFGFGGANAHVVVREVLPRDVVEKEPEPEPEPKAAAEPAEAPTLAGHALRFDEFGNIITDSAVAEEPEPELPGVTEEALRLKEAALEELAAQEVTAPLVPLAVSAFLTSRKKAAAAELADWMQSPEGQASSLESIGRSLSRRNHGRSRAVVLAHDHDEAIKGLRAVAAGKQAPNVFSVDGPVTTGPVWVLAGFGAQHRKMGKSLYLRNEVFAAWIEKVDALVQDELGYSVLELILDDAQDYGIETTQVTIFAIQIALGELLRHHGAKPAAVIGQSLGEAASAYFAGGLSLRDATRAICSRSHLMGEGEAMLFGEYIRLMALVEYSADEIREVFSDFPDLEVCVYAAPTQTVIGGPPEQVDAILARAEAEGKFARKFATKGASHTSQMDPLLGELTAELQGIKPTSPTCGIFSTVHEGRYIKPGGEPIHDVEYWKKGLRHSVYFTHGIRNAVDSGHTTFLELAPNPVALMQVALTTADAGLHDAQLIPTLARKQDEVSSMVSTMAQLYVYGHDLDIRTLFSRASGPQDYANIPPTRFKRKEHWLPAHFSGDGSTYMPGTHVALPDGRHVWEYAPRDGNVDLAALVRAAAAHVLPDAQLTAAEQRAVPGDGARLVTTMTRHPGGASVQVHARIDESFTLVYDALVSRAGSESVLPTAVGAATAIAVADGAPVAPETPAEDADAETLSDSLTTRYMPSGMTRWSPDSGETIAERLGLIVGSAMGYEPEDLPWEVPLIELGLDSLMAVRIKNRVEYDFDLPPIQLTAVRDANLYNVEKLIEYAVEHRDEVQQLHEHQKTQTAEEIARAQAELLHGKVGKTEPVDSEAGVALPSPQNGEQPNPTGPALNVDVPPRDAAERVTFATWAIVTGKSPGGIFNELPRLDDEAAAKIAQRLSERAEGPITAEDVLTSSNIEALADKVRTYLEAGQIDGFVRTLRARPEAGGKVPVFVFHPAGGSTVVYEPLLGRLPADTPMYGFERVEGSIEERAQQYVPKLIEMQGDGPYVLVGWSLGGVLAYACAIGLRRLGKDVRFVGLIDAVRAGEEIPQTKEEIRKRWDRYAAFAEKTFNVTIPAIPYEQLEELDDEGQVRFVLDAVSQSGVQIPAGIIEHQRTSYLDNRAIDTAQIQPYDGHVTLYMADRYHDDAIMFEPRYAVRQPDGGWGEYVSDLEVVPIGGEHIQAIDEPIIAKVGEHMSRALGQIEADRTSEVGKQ

Row | SMILES | Percent Effect [%]
1 | O=c1[nH]c(NCCO)nc2c1C1(CCCC1)Cc1ccccc1-2 | 12.1
2 | O=C1CO[C@H]2CN(Cc3ccccc3Br)C[C@@H]2N1 | 5.27
3 | CC[C@H](C)[C@H](N)C(=O)Nc1nc(-c2cnc(N(C)C)nc2)cs1 | 146
4 | CCOCCN1Cc2ncn(C)c2C(COCC2CCOCC2)C1 (stereo unspecified) | 55.1
5 | O=C1CO[C@H]2CN(C3CCOCC3)C[C@H]2N1Cc1ccncc1 | -35.6
6 | Cc1ncc(CNCCO)c2cc(C(=O)c3ccc(Br)cc3)oc12 | -1.68
7 | CN1C(=O)C[C@@H]2[C@@H]1CCN2C(=O)c1ccc[nH]1 | -5.06
8 | Cc1ncc2c(n1)CN(CCCc1nc3ccccc3o1)CC2 | 94.6
9 | COC(=O)NCC(=O)NCC(C)(C)c1cccc(Br)c1 | -17.5
10 | CNC(=O)c1cc2c(nc1NCC(C)C)CCN(CC1CC1)CC2 | 51.6
11 | CC(C)N1[C@H](Cn2cncn2)C[C@@H]2CN(Cc3cccs3)CC[C@@H]21 | 2.62
12 | COC(=O)NCC(=O)NCC(C)(C)c1cccc(C(F)(F)F)c1 | -4.12
13 | O=C(OCC1CCCN(C(=O)c2ccccc2)C1)c1cscn1 (stereo unspecified) | 10.2
14 | CNCc1nc(-c2ccc3c(c2)OCO3)c[nH]1 | 0.694
15 | Cn1cncc1CN1C[C@@H]2OCCN(c3ncccn3)[C@@H]2C1 | -16.4
16 | Cn1ccnc1C(=O)N1C[C@@H]2CCN(c3cnccn3)C[C@@H]2C1 | 124
17 | CN(CCc1cccs1)C(=O)Nc1ccc2c(c1)C(=O)N(C)CC2 | 31.9
18 | O=C([C@@H]1COC[C@H]2CN(C3CCOCC3)C[C@H]21)N1CCCCO1 | 3.42
19 | Cn1ccc(C(=O)NCc2ccc(CN3CCCCC3)cc2)cc1=O | 4.22
20 | CN(C)C[C@H]1C[C@@H](CO)CN(C(=O)c2cc(=O)[nH]c3cc(F)ccc23)C1 | -20
21 | O=C(O)c1csc(S(=O)(=O)Nc2cccc(OCC(F)(F)F)c2)c1 | 50
22 | O=C(NC[C@@H]1C[C@@H]2CN(C(=O)CO)C[C@H]2O1)c1ccsc1 | -53.3

Row | SMILES | Percent Effect [%]
23 | CNC(=O)CN1CC[C@H]2CN(C(=O)c3cccc(C)c3)C[C@H]2C1 | -11
24 | CCC1=N[C@@]2(CC[C@@H]3CN(S(=O)(=O)CC)C[C@@H]32)C(=O)N1CCOC | -31.3
25 | Cn1nnc(NCc2ccc(-c3ccc(Br)cc3)o2)n1 | 13.4
26 | CC(C)C(=O)N1CC[C@@H]2[C@H](CC1)N(Cc1cccnc1)CCS2(=O)=O | -7.83
27 | CC1(C)O[C@@](C)([C@H]2CC3(CCN(c4cnccn4)CC3)CO2)CC[C@@H]1O | -3.99
28 | CC(=O)N1CCO[C@@H]2CN(C(=O)c3ccccc3)CC[C@@H]2C1 | 7.28
29 | O=C(c1cc(-c2ccco2)nc2c(Cl)cccc12)N1C[C@H]2CNC[C@H]2C1 | -42.7
30 | Cc1nc(CNC(=O)N2CCN(c3ccc(Cl)cn3)CC2)no1 | 7.54
31 | Cc1ncc2c(n1)CN(Cc1nc3ccccc3o1)CC2 | -1.34
32 | CCNC(=O)CCC(=O)N1CCC(Oc2cc(C)ccc2C)CC1 | -5.09
33 | COc1ccc(NC(=O)Cn2c(=O)nc(N)c3cc(C)sc32)cc1 | -1.59
34 | CC1(C)Cc2ccccc2-c2nc(NCCCO)[nH]c(=O)c21 | 62.7
35 | Cc1nnc([C@H]2CC[C@@H]3[C@@H](CCN3CC3CCOCC3)O2)o1 | -25.5
36 | Cc1ccc(-c2noc(CC[C@@H]3CCCN4CCCC[C@H]34)n2)nn1 | -24.6
37 | COc1cccc(CN2CCC3(CCN(c4ncc(F)cn4)CC3)C2)c1 | 14.4
38 | Cc1ccoc1C(=O)N1CC[C@@H]2CN(C3CCOCC3)CCO[C@@H]2C1 | -13.2
39 | CN(CC(N)=O)C(=O)c1cnc(-c2ccc(Cl)s2)s1 | -171
40 | CC(C)c1cc(C(=O)N2CCN(CC3CC3)[C@@H]3CS(=O)(=O)C[C@@H]32)on1 | -6.23
41 | CCOC[C@]12COC[C@H]1CN(Cc1ccc(F)c(F)c1)C2 | -14.9
42 | COCCCN1C(=O)CC[C@H]2CN(Cc3cc4ccccc4o3)CC[C@H]21 | -4.88
43 | CN1CCN(C(=O)[C@H]2C[C@@H]3CN(c4ncc(F)cn4)C[C@@H]3N2C)CC1 | -4.39
44 | CCOCC(=O)N1C[C@H]2CN(CC3CC3)C(=O)[C@H]2C1 | -37.5

Row | SMILES | Percent Effect [%]
45 | CN(C)C[C@@H]1[C@H]2CN(C(=O)c3cc(=O)[nH]c4ccc(F)cc34)C[C@@H]12 | 55.8
46 | CCN(CC)C(=O)c1ccc(CNc2cncc(-n3cccn3)n2)cc1 | -7.79
47 | Cn1cnc(-c2nc(C(=O)NCC3CCCO3)c3ccccn23)c1 (stereo unspecified) | 5.5
48 | COCc1nc(C(=O)N2CCCC2c2ccncc2)cs1 (stereo unspecified) | -19.5
49 | O=C(O)[C@]12CCCN(Cc3nccs3)[C@@H]1CCN(c1cnccn1)C2 | -14.4
50 | CN(C)c1nccc(N2CCO[C@H]3CN(Cc4ccco4)C[C@H]32)n1 | -3.24
51 | Cc1cnn(CC2CN(Cc3nnc(C(C)C)o3)CCO2)c1 (stereo unspecified) | -12.6
52 | CCC[C@H]1CN(S(C)(=O)=O)C[C@@H]1NC(=O)COC(C)C | -31
53 | CN(C)C(=O)CN1C[C@@H]2CC[C@H](C1)N(Cc1ccccc1C#N)C2 | 6.99
54 | Cc1csc([C@H]2C[C@@H]3CCN(Cc4cc(C)on4)C[C@H]3O2)n1 | -10.9
55 | CCCN1CCN(C(=O)c2ccnc(N)c2)[C@H]2CS(=O)(=O)C[C@H]21 | -5.18
56 | Fc1ccccc1Cc1noc(CN2CC[C@@H]3CCCC[C@H]3C2)n1 | -29.1
57 | CCOc1ccc(NS(=O)(=O)c2cc(C)c(C(=O)O)s2)cc1F | -32.1
58 | CCOCC1CN(C(=O)c2cccn2C)Cc2cnn(CC3CC3)c21 (stereo unspecified) | -11.3
59 | CCN1C(=O)C[C@@H]2[C@@H]1CCN2S(=O)(=O)Cc1ccc(C)cc1 | 16.4
60 | CC(=O)N1C[C@@H](c2ccsc2)[C@@H]2CN(CC3CCCCC3)CC[C@@H]21 | 18
61 | O=S1(=O)C[C@@H]2[C@H](C1)N(Cc1ncc[nH]1)CCN2Cc1cccnc1 | -6.48
62 | Cc1cc(CNC(=O)c2cnoc2C)c(C)o1 | 10.7
63 | O=C(C1CCOCC1)N1C[C@@H]2[C@@H](C1)OCC(=O)N2Cc1ccncc1 | -12.1
64 | Cc1nn(C)c2c(=O)n(CC(=O)NC3CCCCC3)ccc12 | -9.58
65 | O=S(=O)(c1c(N2CCCCC2)ccc2nonc12)N1CCCCC1 | 51.7
66 | O=C(c1cnn2ccccc12)N1CCCC(OCc2ccccn2)C1 (stereo unspecified) | -9.11

Row | SMILES | Percent Effect [%]
67 | Cc1cc(C(=O)N2C[C@@H]3COC[C@]3(c3nnc(C4CC4)o3)C2)on1 | -7.03
68 | CN(CC1CCCCC1)C(=O)c1ccc(-n2ncc(C#N)c2N)cc1 | 52.7
69 | Cc1noc([C@@H]2C[C@H]3OCC[C@H]3N(S(C)(=O)=O)C2)n1 | -22.1
70 | N#Cc1ccc(N2CCCC(CO)(CCOc3ccccc3)C2)nc1 (stereo unspecified) | 13.8
71 | CN1CCc2ccc(NCc3cccs3)cc2C1=O | 126
72 | CC(C)N1C(=O)CO[C@H]2CCN(C(=O)c3ccc4c(c3)CCC4)CC[C@@H]21 | 13
73 | Cc1csc(CNc2nc3c(s2)c(C)nn3C)n1 | 24
74 | COc1ccc(OC)c(C(=O)N2C[C@H]3CC[C@@H]2CN(C)C3)c1 | 2.2
75 | Cc1cc(C2CCCCN2C(=O)c2ccsc2)nc2nccn12 (stereo unspecified) | 84.3
76 | N#CCCCS(=O)(=O)N1CCC(CSc2ccccc2)C1 (stereo unspecified) | -31.5
77 | N#Cc1c(N2CCN(CC3CCOC3)CC2)nc2ccccn12 (stereo unspecified) | 5.84
78 | Cc1ccc(C(=O)N2CCO[C@H]3[C@H](OCC4CCOCC4)CC[C@@H]32)o1 | -6.47
79 | O=C(c1ccc(COc2ccc(Cl)cc2)o1)N1N=CCC1(O)C(F)(F)F (stereo unspecified) | 73.2
80 | O=C(Cn1ccc2cc(Br)ccc21)NC[C@@H]1CCCN2CCCC[C@H]12 | -5.46
81 | NC(=O)C1CCN(c2nc3nccc(-c4ccccc4)c3c(=O)[nH]2)CC1 | -5.28
82 | Cc1cccc(OC2CCN(c3ccc(C#N)cn3)CC2)n1 | 22.3
83 | CN1CCO[C@H]2CN(S(=O)(=O)c3ccc(C#N)cc3)C[C@H]21 | -7.61
84 | O=C(O)C1c2nc[nH]c2CCN1Cc1ccccc1-c1ccccc1 (stereo unspecified) | 62.3
85 | c1ccc(N2CCOCC3(CCCN(c4nccs4)C3)C2)nc1 (stereo unspecified) | 66
86 | COCc1nc(C(=O)OCC2CCN(c3ccccc3)C2)cs1 (stereo unspecified) | 58.1
87 | Cc1cc(N2CCCC2c2cnccn2)ncn1 (stereo unspecified) | -32.2
88 | O=S1(=O)C[C@@H]2[C@H](C1)N(Cc1cc(Cl)cc(Cl)c1)CCN2CC1CC1 | -18.6

Row | SMILES | Percent Effect [%]
89 | CN(C)S(=O)(=O)c1ccc(-c2nc(C#N)c(NC3CC3)o2)o1 | 73.3
90 | O[C@]12CCNC[C@H]1CN(c1ccnc3ccccc13)CC2 | -11.7
91 | COc1ncccc1CN1C[C@H]2CCN(C(C)C)C[C@H]2C1 | 8.32
92 | CS(=O)(=O)NCc1cc(-c2cc(F)cc(F)c2)nc(N2CCCC2)n1 | 22.1
93 | Cc1ncc(CNCC(C)O)c2cc(C(=O)c3ccc(Br)cc3)oc12 (stereo unspecified) | 53.8
94 | Cc1nc(CCNC(=O)NC(C)c2ccc3c(c2)OCCO3)cs1 (stereo unspecified) | -9.04
95 | CCC(CNc1ncnc2oc(C)nc12)Cc1ccccc1 (stereo unspecified) | -13.8
96 | CCC(Cn1ccc2[nH]c(=O)c(C#N)cc2c1=O)OC (stereo unspecified) | -9.98
97 | COCCN1C(=O)[C@]2(CC[C@@H]3CN(Cc4ccccc4F)C[C@@H]32)N=C1C | -17.4
98 | CN1CCCC1c1cccc(Cc2ccccc2F)n1 (stereo unspecified) | -56.2
99 | CCS(=O)(=O)NC[C@]12COC[C@H]1CN(Cc1cccc(OC)c1)C2 | -39.6
100 | CC(C)=CCN1C[C@H]2CC[C@@H]1CN(C(=O)c1c[nH]c(=O)c(Cl)c1)C2 | -3.37
101 | O=C(NC1CC1)[C@@H]1CCO[C@@H]2CCN(C3CCOCC3)C[C@H]21 | -9.37
102 | COc1cc2nc(NCc3cc(C)on3)nc(N)c2cc1OC | 78.9
103 | O=C1CO[C@H]2CN(Cc3cccnc3)C[C@H]2N1 | 0.623
104 | CS(=O)(=O)N[C@@H]1CN(Cc2ccccc2)C[C@@H]2CCCO[C@@H]21 | -27.1
105 | CCN1C(=O)CC[C@@H]2[C@H]1CCN2S(=O)(=O)c1cccs1 | -25.3
106 | CSCC(=O)N1C[C@H]2CC[C@@H]1CN(C1Cc3ccccc3C1)C2 | -8.9
